The values below come from PubChem BioAssay (Tox21).

“And” between values parts separate entries of the source, which are not always exact repeats. Identical values can stand only once. Records with an inconclusive call do not appear. A call without a number means that no potency is given here. A structure can be active in one record and inactive in another. The source made the active and inactive calls. Calls follow the shape of the full dose curve.
Potency is read from the fitted curve at half-maximal effect.

Chain of Acetylcholinesterase (Homo sapiens) (P22303 whole entry, looked up): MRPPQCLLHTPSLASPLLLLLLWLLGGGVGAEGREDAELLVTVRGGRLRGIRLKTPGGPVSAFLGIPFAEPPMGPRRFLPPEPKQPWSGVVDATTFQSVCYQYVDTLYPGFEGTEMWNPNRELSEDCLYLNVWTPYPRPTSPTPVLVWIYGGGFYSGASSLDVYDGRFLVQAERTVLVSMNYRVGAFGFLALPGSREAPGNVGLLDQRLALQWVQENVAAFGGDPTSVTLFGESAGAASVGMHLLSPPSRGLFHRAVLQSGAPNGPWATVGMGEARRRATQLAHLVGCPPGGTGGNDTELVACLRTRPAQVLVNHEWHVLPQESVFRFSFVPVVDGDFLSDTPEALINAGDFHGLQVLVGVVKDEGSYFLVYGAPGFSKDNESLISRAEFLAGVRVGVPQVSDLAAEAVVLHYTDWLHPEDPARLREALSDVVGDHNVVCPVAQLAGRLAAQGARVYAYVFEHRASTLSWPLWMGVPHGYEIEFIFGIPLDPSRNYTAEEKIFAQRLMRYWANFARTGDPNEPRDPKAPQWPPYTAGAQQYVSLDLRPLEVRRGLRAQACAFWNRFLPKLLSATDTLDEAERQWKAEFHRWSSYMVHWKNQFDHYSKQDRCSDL

The target of one experiment is Acetylcholinesterase (Homo sapiens) (UniProt P22303). Put plainly: Acetylcholinesterase (AChE) small molecule antagonists: colormetric cell-based qHTS assay (AID 1347395). Also: nearly all actives have a fitted effect of over 30% in size. As to conditions: SH-SY5Y cells AChE activity, colorimetric (Ellman); series mostly up to 115 µM. The gist of the method:
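AChE inhibition read colorimetrically via DTNB–thiocholine in SH-SY5Y cells. Compound 30 min, substrate 90 min, both 37 C.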
On the technique in general: Quantitative high-throughput screening tests each substance at several concentrations.
Consider `CC/C=C\C/C=C\C/C=C\CCCCCCCC(=O)O`, for which the Potency result is “inactive”.
For the molecule `CCCCOC(=O)CO`, the Potency entry was “inactive”.
With `COc1cc(C(=O)OC(COCCC(C)C)CN2CCOCC2)cc(OC)c1OC` (stereo not given), the Potency entry was “inactive”.
For the molecule `CC(=O)Oc1ccc(C2(c3ccc(OC(C)=O)cc3)C(=O)Nc3ccccc32)cc1`, the Potency result was “inactive”.
Take `NCCCN(CCO)CCO`: the Potency result is “inactive”.
Turning to `CSc1ccc2c(c1)N(CCC1CCCCN1C)c1ccccc1S2` (stereo not given), the Potency was 70.7 µM (active).
Take `NCCCN1CCN(CCCN)CC1`: the Potency entry is “inactive”.
For the molecule `C[N+](C)(C)CC[N+]1(C)Cc2c(Cl)c(Cl)c(Cl)c(Cl)c2C1`, the Potency entry is “inactive”.
Still for that read-out and setting: as for `Cc1ccc(S(=O)(=O)Oc2ccc(N=Nc3ccc(-c4ccc(N=Nc5c(O)ccc6cc(S(=O)(=O)O)cc(S(=O)(=O)O)c56)c(C)c4)cc3C)cc2)cc1`, the entry is “inactive”.
Turning to `FC(F)(F)C(F)(F)C(F)(F)C(F)(F)C(F)(F)C(F)(F)C(F)(F)C(F)(F)C(F)(F)C(F)(F)F`, the activity, negative = inhibition is 0.771% [at 10.5 µM] (inactive).
Turning to `C[C@]12C=CC(=O)C=C1CC[C@H]1[C@@H]3C[C@@H](O)[C@](O)(C(=O)CO)[C@@]3(C)C[C@H](O)[C@@]12F`, the Potency entry was “inactive”.
On to `O=c1[nH]cnc2c1ncn2[C@@H]1O[C@H](CO)[C@@H](O)[C@H]1O`, for which the Potency entry is “inactive”.
Turning to `c1cnccn1`, the Potency entry was “inactive”.
Consider `c1ccc2sc(SSc3nc4ccccc4s3)nc2c1`, for which the activity, negative = inhibition is -2.2% [at 23.6 µM] (inactive).
In the case of `Cc1cccc2c1cc1ccc3cccc4ccc2c1c34`, the Potency entry was “inactive”.
As for `O=C1OC2(c3ccc(O)cc3Oc3cc(O)ccc32)c2ccccc21`, the Potency entry is “inactive”.
On the same count and under the same terms, as for `CCCCC(CC)COC(=O)c1ccccc1C(=O)O` (stereo not given), the entry is “inactive”; as for `CCCCC(=O)N(C)C`, “inactive”; as for `CN[C@@H]1[C@H](O)[C@H](NC)[C@H]2O[C@@]3(O)C(=O)C[C@@H](C)O[C@H]3O[C@@H]2[C@H]1O`, “inactive”.
In the case of `CCCC(=O)OCCC(C)C`, the Potency result is “inactive”.
`NCCOCCOCCN`: the Potency result was “inactive”.
Consider `CC[Si](OC(C)=O)(OC(C)=O)OC(C)=O`, for which the Potency result is “inactive”.
The same measure, in the same setting: then `O=C(Nc1ccccc1)OCC(CN1CCCCC1)OC(=O)Nc1ccccc1` (stereo not given), with “inactive”; and `O=C1OC(=O)c2cccc3cccc1c23`, with “inactive”; and `CCN(CCC#N)c1ccc(N=Nc2c(Cl)cc([N+](=O)[O-])cc2Cl)cc1`, with “inactive”.
With `COc1ccc2nc(N)sc2c1`, the Potency entry is “inactive”.
On to `NC(N)=NS(=O)(=O)c1ccc(N)cc1`, for which the Potency result was “inactive”.
For the molecule `Cc1scc2c1N(C(=O)CN1CCN(C)CC1)c1ccccc1NC2=O`, the Potency result was “inactive”.
Same read-out and setting: then `C=CC(=O)OCC(CO)(COCC(COC(=O)C=C)(COC(=O)C=C)COC(=O)C=C)COC(=O)C=C`, with “inactive”; and `CN1C[C@H](C(=O)N[C@]2(C)O[C@@]3(O)[C@@H]4CCCN4C(=O)[C@H](Cc4ccccc4)N3C2=O)C[C@@H]2c3cccc4[nH]cc(c34)C[C@H]21`, with 19.5 µM (active).
Regarding `CC(=O)C1C(=O)C=C(C)OC1=O` (stereo not given), the Potency entry was “inactive”.
As to `c1cc(-c2ccncc2)ccn1`, the Potency result was “inactive”.
For `CC(CC=O)CCCC(C)(C)O` (stereo not given), the Potency result is “inactive”.
In the case of `C=CCCCCCCCCCC`, the Potency entry was “inactive”.
Take `O=C(O)c1[nH]n(-c2ccc(S(=O)(=O)O)cc2)c(=O)c1N=Nc1ccc(S(=O)(=O)O)cc1`: the Potency entry is “inactive”.
With `Nc1cccc(N)n1`, the Potency entry is “inactive”.
On to `OCc1ccc(Cl)cc1Cl`, for which the Potency entry is “inactive”.
The same measure, in the same setting: then `ClC/C=C/CCl`, with “inactive”; and `O=S1(=O)CC=CC1`, with “inactive”.
On the same count and under the same terms, as for `CS(=O)(=O)c1ccc([C@@H](O)[C@@H](CO)NC(=O)C(Cl)Cl)cc1`, the entry is “inactive”.

A further experiment has the same target. Put plainly: Acetylcholinesterase (AChE) small molecule antagonists: enzyme-based qHTS assay (AID 1347397). Also: nearly all actives have a fitted effect of over 55% in size. The settings on record: Potency: AChE enzyme activity inhibition; outcome: AChE enzyme activity inhibition; series mostly up to 115 µM. The gist of the method: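 Recombinant human AChE (50 mU/mL) preincubated with compound 30 min at room temperature; acetylthiocholine plus DTNB then added, and thiocholine formation read colorimetrically after 10 min at room temperature. DMSO served as vehicle control.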
Turning to `CC/C=C\C/C=C\C/C=C\CCCCCCCC(=O)O`, the Potency result was “inactive”.
For the molecule `CCCCOC(=O)CO`, the Potency entry is “inactive”.
Turning to `COc1cc(C(=O)OC(COCCC(C)C)CN2CCOCC2)cc(OC)c1OC` (stereo not given), the Potency entry was “inactive”.
Turning to `CC(=O)Oc1ccc(C2(c3ccc(OC(C)=O)cc3)C(=O)Nc3ccccc32)cc1`, the Potency entry is “inactive”.
As to `NCCCN(CCO)CCO`, the Potency result is “inactive”.
For the molecule `CSc1ccc2c(c1)N(CCC1CCCCN1C)c1ccccc1S2` (stereo not given), the Potency is 79.3 µM (active) and inactive.
Consider `NCCCN1CCN(CCCN)CC1`, for which the Potency entry was “inactive”.
As for `C[N+](C)(C)CC[N+]1(C)Cc2c(Cl)c(Cl)c(Cl)c(Cl)c2C1`, the Potency result was “inactive”.
With `Cc1ccc(S(=O)(=O)Oc2ccc(N=Nc3ccc(-c4ccc(N=Nc5c(O)ccc6cc(S(=O)(=O)O)cc(S(=O)(=O)O)c56)c(C)c4)cc3C)cc2)cc1`, the Potency was 8.97 µM (active) and 4.12 µM (active).
For the molecule `FC(F)(F)C(F)(F)C(F)(F)C(F)(F)C(F)(F)C(F)(F)C(F)(F)C(F)(F)C(F)(F)C(F)(F)F`, the activity change, negative = inhibition is 1.63% [at 10.5 µM] (inactive).
As for `C[C@]12C=CC(=O)C=C1CC[C@H]1[C@@H]3C[C@@H](O)[C@](O)(C(=O)CO)[C@@]3(C)C[C@H](O)[C@@]12F`, the Potency entry was “inactive”.
Still for that read-out and setting: as for `O=c1[nH]cnc2c1ncn2[C@@H]1O[C@H](CO)[C@@H](O)[C@H]1O`, the entry is “inactive”; as for `c1cnccn1`, “inactive”.
In the case of `c1ccc2sc(SSc3nc4ccccc4s3)nc2c1`, the activity change, negative = inhibition was 0.97% [at 23.6 µM] (inactive).
As to `Cc1cccc2c1cc1ccc3cccc4ccc2c1c34`, the Potency entry is “inactive”.
As to `O=C1OC2(c3ccc(O)cc3Oc3cc(O)ccc32)c2ccccc21`, the Potency entry was “inactive”.
Same read-out and setting: then `CCCCC(CC)COC(=O)c1ccccc1C(=O)O` (stereo not given), with “inactive”; and `CCCCC(=O)N(C)C`, with “inactive”.
Consider `CN[C@@H]1[C@H](O)[C@H](NC)[C@H]2O[C@@]3(O)C(=O)C[C@@H](C)O[C@H]3O[C@@H]2[C@H]1O`, for which the Potency entry was “inactive”.
In the case of `CCCC(=O)OCCC(C)C`, the Potency entry is “inactive”.
As for `NCCOCCOCCN`, the Potency entry is “inactive”.
In the case of `CC[Si](OC(C)=O)(OC(C)=O)OC(C)=O`, the Potency entry was “inactive”.
As for `O=C(Nc1ccccc1)OCC(CN1CCCCC1)OC(=O)Nc1ccccc1` (stereo not given), the Potency entry is “inactive”.
For the molecule `O=C1OC(=O)c2cccc3cccc1c23`, the Potency result is “inactive”.
On to `CCN(CCC#N)c1ccc(N=Nc2c(Cl)cc([N+](=O)[O-])cc2Cl)cc1`, for which the Potency result was “inactive”.
The same measure, in the same setting: as for `COc1ccc2nc(N)sc2c1`, the entry is “inactive”.
Regarding `NC(N)=NS(=O)(=O)c1ccc(N)cc1`, the Potency entry was “inactive”.
Consider `Cc1scc2c1N(C(=O)CN1CCN(C)CC1)c1ccccc1NC2=O`, for which the Potency entry is “inactive”.
`C=CC(=O)OCC(CO)(COCC(COC(=O)C=C)(COC(=O)C=C)COC(=O)C=C)COC(=O)C=C`: the Potency entry was “inactive”.
In the case of `CN1C[C@H](C(=O)N[C@]2(C)O[C@@]3(O)[C@@H]4CCCN4C(=O)[C@H](Cc4ccccc4)N3C2=O)C[C@@H]2c3cccc4[nH]cc(c34)C[C@H]21`, the Potency is 30.9 µM (active).
As for `CC(=O)C1C(=O)C=C(C)OC1=O` (stereo not given), the Potency entry was “inactive”.
In the case of `c1cc(-c2ccncc2)ccn1`, the Potency entry is “inactive”.
As for `CC(CC=O)CCCC(C)(C)O` (stereo not given), the Potency entry was “inactive”.
For `C=CCCCCCCCCCC`, the Potency entry was “inactive”.
As to `O=C(O)c1[nH]n(-c2ccc(S(=O)(=O)O)cc2)c(=O)c1N=Nc1ccc(S(=O)(=O)O)cc1`, the Potency entry was “inactive”.
On to `Nc1cccc(N)n1`, for which the Potency entry was “inactive”.
Still for that read-out and setting: then `OCc1ccc(Cl)cc1Cl`, with “inactive”; and `ClC/C=C/CCl`, with “inactive”.
With `O=S1(=O)CC=CC1`, the Potency entry was “inactive”.
Regarding `CS(=O)(=O)c1ccc([C@@H](O)[C@@H](CO)NC(=O)C(Cl)Cl)cc1`, the Potency entry was “inactive”.
